Test results as given in PubChem BioAssay (NCI).
Compounds without any hit were thinned out: in the full panel of roughly 79,000, 15% have a hit. The source made the active and inactive calls. Cut-off read from the data, not from the text of the source: active = growth inhibition above about 70%; inactive = the rest.

What was measured:
[1] = NCI Yeast Anticancer Drug Screen. Data for the rad52 strain (AID 147);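 note: 0% = growth of vehicle-treated control cultures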; conditions: S. cerevisiae rad52 mutant growth inhibition, stronger effect = higher value
Outline: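 Vehicle-treated cultures served as the reference for growth inhibition of compound-exposed yeast bearing a DNA repair mutation.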

[2] = NCI Yeast Anticancer Drug Screen. Data for the wt1 strain (AID 149);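 note: 0% = growth of vehicle-treated wt1 cultures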; conditions: S. cerevisiae wt1 strain (SPY 50644) growth inhibition, stronger effect = higher value
Outline: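 Readout: yeast growth inhibition, normalised to vehicle controls, in the wt1 strain exposed to test compounds.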

[3] = NCI Yeast Anticancer Drug Screen. Data for the rad50EPP+ strain (AID 151);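 note: 0% = growth of vehicle-treated control cultures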; conditions: S. cerevisiae rad50 mutant strain, stronger effect = higher value
Outline: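 In this screen, rad50EPP+ yeast were exposed to compounds. Growth inhibition was scored against vehicle-treated controls.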

[4] = NCI Yeast Anticancer Drug Screen. Data for the mgt1 strain (AID 153); conditions: S. cerevisiae mgt1 mutant growth inhibition, stronger effect = higher value
Outline: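 mgt1 strain exposed; growth vs vehicle control recorded as inhibition.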

[5] = NCI Yeast Anticancer Drug Screen. Data for the rad50 strain (AID 155);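 note: 0% = growth of vehicle-only cultures of the same strain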; conditions: S. cerevisiae rad50 strain growth inhibition, stronger effect = higher value
Outline: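 Compounds were tested on a yeast strain with an engineered DNA damage repair alteration; the reported value is growth inhibition normalised to vehicle treatment.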

[6] = NCI Yeast Anticancer Drug Screen. Data for the mec2-1 strain (AID 157); conditions: S. cerevisiae mec2-1 strain, stronger effect = higher value
Outline: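 Vehicle-treated cultures served as reference for growth inhibition of compound-exposed mec2-1 yeast.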

[7] = NCI Yeast Anticancer Drug Screen. Data for the rad14 strain (AID 159);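 note: 0% = growth of vehicle-treated control cultures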; conditions: S. cerevisiae rad14 strain growth inhibition, stronger effect = higher value
Outline: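 Compound-treated yeast with a defined DNA-repair lesion; growth inhibition normalised to vehicle-treated cultures.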

[8] = NCI Yeast Anticancer Drug Screen. Data for the sgs1 mgt1 strain (AID 161);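 note: 0% = growth of cultures given vehicle only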; conditions: S. cerevisiae sgs1 mgt1 strain, stronger effect = higher value
Outline: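 Read-out: growth inhibition vs vehicle controls. Cells: mutant yeast strain deficient in DNA damage repair.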

[9] = NCI Yeast Anticancer Drug Screen. Data for the CLN2oe strain (AID 163);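 note: 0% = growth of vehicle-only control cultures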; conditions: S. cerevisiae CLN2oe strain, stronger effect = higher value
Outline: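 Inhibition relative to vehicle-treated yeast is reported. Cells: strain with genetic alteration in cell-cycle control, grown with compound.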

[10] = NCI Yeast Anticancer Drug Screen. Data for the cln2 rad14 strain (AID 165);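 note: 0% = growth equal to vehicle treated cultures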; conditions: S. cerevisiae cln2 rad14 strain, stronger effect = higher value
Outline: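 Each compound was tested on cln2 rad14 yeast. Inhibition of growth was calculated against vehicle-exposed controls.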

[11] = NCI Yeast Anticancer Drug Screen. Data for the bub3 strain (AID 167); conditions: S. cerevisiae bub3 mutant strain, stronger effect = higher value
Outline: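 Growth of a checkpoint-deficient yeast mutant is measured after compound exposure. Values represent inhibition relative to vehicle.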

[12] = NCI Yeast Anticancer Drug Screen. Data for the wt2 strain (AID 169);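 note: 0% = growth of vehicle-treated yeast cultures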; conditions: S. cerevisiae wt2 strain growth inhibition, stronger effect = higher value
Outline: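 Inhibition of yeast growth was determined after compound treatment, normalised to controls receiving only vehicle.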

[13] = NCI Yeast Anticancer Drug Screen. Data for the mlh1 strain (AID 171);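 note: 0% = growth of vehicle-treated control cultures of the same strain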; conditions: S. cerevisiae mlh1 strain growth inhibition, stronger effect = higher value
Outline: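 Vehicle-normalised growth inhibition of a repair- or checkpoint-altered yeast strain following compound treatment.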

[14] = NCI Yeast Anticancer Drug Screen. Data for the sgs1 strain (AID 173);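 note: 0% = growth of vehicle-only control cultures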; conditions: S. cerevisiae sgs1 mutant, stronger effect = higher value
Outline: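 Screen format: yeast with repair or checkpoint alterations, compound exposure, growth read relative to vehicle.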

[15] = NCI Yeast Anticancer Drug Screen. Data for the mlh1 rad18 strain (AID 175); conditions: S. cerevisiae mlh1 rad18 strain growth inhibition, stronger effect = higher value
Outline: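 Vehicle-treated cultures served as the reference for growth inhibition in a yeast strain carrying DNA damage repair alterations exposed to each compound.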

[16] = NCI Yeast Anticancer Drug Screen. Data for the rad18 strain (AID 177); conditions: S. cerevisiae rad18 mutant growth inhibition, stronger effect = higher value
Outline: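 Test articles were incubated with altered yeast defective in DNA damage repair. Results are given as inhibition of growth versus vehicle.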

[17] = at 5.0 µM (retest, dose inferred, filed as 0.5)
[18] = at 50.0 µM (retest, dose inferred, filed as 5.0)

Measured: growth inhibition

C/C(=N\NC(=S)SCc1ccccc1)c1ccccn1
inactive: [1]; at 1.2 µM 15% | [1]; at 3.7 µM 13% | [1]; at 11.0 µM 60% | [2]; at 1.2 µM -13% | [2]; at 3.7 µM -15% | [2]; at 11.0 µM 58% | [3]; at 1.2 µM 40% | [3]; at 3.7 µM 47% | [4]; at 1.2 µM 13% | [4]; at 3.7 µM 24% | [5]; at 1.2 µM 17% | [5]; at 3.7 µM 22% | [5]; [17] 8% | [5]; at 11.0 µM 69% | [5]; [18] 0% | [6]; at 1.2 µM 38% | [6]; at 3.7 µM 51% | [6]; [17] -5% | [7]; at 1.2 µM -10% | [7]; at 3.7 µM -4% | [7]; at 11.0 µM 31% | [8]; [17] -1% | [9]; at 1.2 µM 2% | [9]; at 3.7 µM 2% | [9]; at 11.0 µM 60% | [10]; [17] 3% | [11]; at 1.2 µM 3% | [11]; at 3.7 µM 20% | [11]; [17] 30% | [12]; at 1.2 µM -36% | [12]; at 3.7 µM -25% | [13]; at 1.2 µM 13% | [13]; at 3.7 µM 24% | [14]; at 1.2 µM 37% | [14]; at 3.7 µM 46% | [15]; [17] -12% | [16]; at 1.2 µM 39% | [16]; at 3.7 µM 53%
active: [1]; at 33.0 µM 93% | [1]; at 100.0 µM 91% | [2]; at 33.0 µM 95% | [2]; at 100.0 µM 94% | [3]; at 11.0 µM 78% | [3]; at 33.0 µM 95% | [3]; at 100.0 µM 92% | [4]; at 11.0 µM 83% | [4]; at 33.0 µM 96% | [4]; at 100.0 µM 92% | [5]; at 33.0 µM 95% | [5]; at 50.0 µM 88% | [5]; at 100.0 µM 92% | [6]; at 11.0 µM 92% | [6]; at 33.0 µM 96% | [6]; [18] 96% | [6]; at 50.0 µM 90.2% | [6]; at 100.0 µM 92% | [7]; at 33.0 µM 94% | [7]; at 100.0 µM 92% | [8]; [18] 95% | [8]; at 50.0 µM 86.2% | [9]; at 33.0 µM 96% | [9]; at 100.0 µM 89% | [10]; [18] 95% | [10]; at 50.0 µM 86.1% | [11]; at 11.0 µM 82% | [11]; at 33.0 µM 95% | [11]; [18] 95% | [11]; at 50.0 µM 87% | [11]; at 100.0 µM 91% | [12]; at 11.0 µM 72% | [12]; at 33.0 µM 95% | [12]; at 100.0 µM 92% | [13]; at 11.0 µM 83% | [13]; at 33.0 µM 96% | [13]; at 100.0 µM 92% | [14]; at 11.0 µM 78% | [14]; at 33.0 µM 97% | [14]; at 100.0 µM 94% | [15]; [18] 95% | [15]; at 50.0 µM 87.5% | [16]; at 11.0 µM 80% | [16]; at 33.0 µM 96% | [16]; at 100.0 µM 91%

CCC(=O)OCCn1c2nc(=O)[nH]c(=O)c-2nc2cc(C)c(C)cc21
active: [3]; at 33.0 µM 73% | [3]; at 100.0 µM 88% | [4]; at 33.0 µM 75% | [4]; at 100.0 µM 88% | [8]; [18] 91% | [12]; at 33.0 µM 85% | [12]; at 100.0 µM 93% | [13]; at 100.0 µM 86% | [14]; at 33.0 µM 83% | [14]; at 100.0 µM 94%
inactive: [1]; at 1.2 µM -10% | [1]; at 3.7 µM -12% | [1]; at 11.0 µM -5% | [1]; at 33.0 µM 0% | [1]; at 100.0 µM 0% | [2]; at 1.2 µM 8% | [2]; at 3.7 µM -4% | [2]; at 11.0 µM 4% | [2]; at 33.0 µM 7% | [2]; at 100.0 µM 11% | [3]; at 1.2 µM -1% | [3]; at 3.7 µM -13% | [3]; at 11.0 µM 24% | [4]; at 1.2 µM -1% | [4]; at 3.7 µM -8% | [4]; at 11.0 µM 3% | [5]; at 1.2 µM -57% | [5]; at 3.7 µM -17% | [5]; [17] 3% | [5]; at 11.0 µM -9% | [5]; at 33.0 µM 15% | [5]; [18] 10% | [5]; at 50.0 µM 33.3% | [5]; at 100.0 µM 44% | [6]; at 1.2 µM -2% | [6]; at 3.7 µM -3% | [6]; [17] 3% | [6]; at 11.0 µM -2% | [6]; at 33.0 µM -4% | [6]; [18] 14% | [6]; at 50.0 µM 42.9% | [6]; at 100.0 µM -1% | [7]; at 1.2 µM 3% | [7]; at 3.7 µM 0% | [7]; at 11.0 µM 23% | [7]; at 33.0 µM 14% | [7]; at 100.0 µM -3% | [8]; [17] 2% | [8]; at 50.0 µM 57.5% | [9]; at 1.2 µM -7% | [9]; at 3.7 µM -5% | [9]; at 11.0 µM -3% | [9]; at 33.0 µM -5% | [9]; at 100.0 µM -2% | [10]; [17] -1% | [10]; [18] 3% | [10]; at 50.0 µM 19.9% | [11]; at 1.2 µM -7% | [11]; at 3.7 µM -4% | [11]; [17] -2% | [11]; at 11.0 µM -5% | [11]; at 33.0 µM 5% | [11]; [18] 10% | [11]; at 50.0 µM 3.15% | [11]; at 100.0 µM 35% | [12]; at 1.2 µM -8% | [12]; at 3.7 µM -1% | [12]; at 11.0 µM 20% | [13]; at 1.2 µM -11% | [13]; at 3.7 µM -6% | [13]; at 11.0 µM -5% | [13]; at 33.0 µM 65% | [14]; at 1.2 µM -15% | [14]; at 3.7 µM -7% | [14]; at 11.0 µM 21% | [15]; [17] 5% | [15]; [18] 29% | [15]; at 50.0 µM 21.1% | [16]; at 1.2 µM -3% | [16]; at 3.7 µM -1% | [16]; at 11.0 µM -1% | [16]; at 33.0 µM 7% | [16]; at 100.0 µM 11%

O=[N+]([O-])c1cc(CCl)ccc1CCl
active: [1]; at 33.0 µM 95% | [1]; at 100.0 µM 97% | [2]; at 33.0 µM 93% | [2]; at 100.0 µM 97% | [3]; at 11.0 µM 89% | [3]; at 33.0 µM 97% | [3]; at 100.0 µM 98% | [4]; at 33.0 µM 90% | [4]; at 100.0 µM 97% | [5]; at 11.0 µM 84% | [5]; at 33.0 µM 97% | [5]; [18] 98% | [5]; at 50.0 µM 99.1% | [5]; at 100.0 µM 97% | [6]; at 33.0 µM 93% | [6]; [18] 97% | [6]; at 50.0 µM 98.9% | [6]; at 100.0 µM 98% | [7]; at 33.0 µM 95% | [7]; at 100.0 µM 97% | [8]; [18] 98% | [8]; at 50.0 µM 98.5% | [9]; at 33.0 µM 94% | [9]; at 100.0 µM 97% | [10]; [18] 97% | [10]; at 50.0 µM 98.3% | [11]; at 33.0 µM 92% | [11]; [18] 97% | [11]; at 50.0 µM 99.4% | [11]; at 100.0 µM 97%
inactive: [1]; at 1.2 µM 6% | [1]; at 3.7 µM 11% | [1]; at 11.0 µM 69% | [2]; at 1.2 µM 2% | [2]; at 3.7 µM 8% | [2]; at 11.0 µM 30% | [3]; at 1.2 µM 16% | [3]; at 3.7 µM 44% | [4]; at 1.2 µM 4% | [4]; at 3.7 µM 2% | [4]; at 11.0 µM 25% | [5]; at 1.2 µM 7% | [5]; at 3.7 µM 20% | [5]; [17] -3% | [6]; at 1.2 µM 3% | [6]; at 3.7 µM 6% | [6]; [17] -7% | [6]; at 11.0 µM 37% | [7]; at 1.2 µM 8% | [7]; at 3.7 µM 13% | [7]; at 11.0 µM 38% | [8]; [17] 4% | [9]; at 1.2 µM 10% | [9]; at 3.7 µM 15% | [9]; at 11.0 µM 48% | [10]; [17] 57% | [11]; at 1.2 µM -18% | [11]; at 3.7 µM 2% | [11]; [17] -17% | [11]; at 11.0 µM 46%
